Compound activity from PubChem BioAssay.
An excerpt weighted towards active compounds, which were near 3.9% of everything screened.
Anthrax LF prot: blocks Bacillus anthracis lethal factor protease. P15917. multiplex microsphere protease cleavage assay, LF. inhibition, % at 10 µM. hit rate 0.12% among 360,000; note: plate controls were buffer without enzyme for full effect and enzyme alone for no effect
Autofluor counter: flagged as autofluorescent in microsphere protease counterscreen; compound autofluorescence counterscreen, microsphere flow cytometry; hits give high values; fluorescence intensity (test concentration not listed); hit rate 3.1% among 360,000; AID 624483; in the data active = fluorescence intensity above about 16000; inconclusive = no clear call, values can overlap the other calls
3CLpro inhibitor: SARS-CoV 3CLpro protease inhibition; recombinant SARS-CoV 3CLpro, quenched FRET peptide cleavage; inhibition, % at 6 µM; hit rate 0.14% among 290,000; AID 1706; in the data active = inhibition above about 12%
BoNT A protease: BoNT A light chain protease inhibition | multiplex microsphere protease substrate cleavage, flow cytometry | inhibition, % at 10 µM | hit rate 0.17% among 360,000 | AID 588499; note: plate controls were buffer without enzyme for full effect and enzyme alone for no effect
BoNT-F LC inh: blocks Botulinum neurotoxin F light chain protease. Multiplex microsphere protease cleavage assay, flow cytometry. hit rate 0.22% among 360,000. inhibition, % at 10 µM; in the data active = inhibition above about 35%, passing the limit was not always enough; inconclusive = no clear call, values can overlap the other calls; note: plate controls were buffer without enzyme for full effect and enzyme alone for no effect
CCHFV vOTU inh: blocks the CCHF virus ovarian tumor domain protease. CCHFV vOTU protease, Pep-AMC fluorescence. inhibition, % at 11.5 µM. hit rate 0.55% among 370,000. AID 651958; in the data active = inhibition above about 30%; note: 0% = vehicle wells with enzyme and 100% = no enzyme wells
Active calls of the source: *. Cut-off read from the data, not from the text of the source, unless noted: active = inhibition above about 30%; inconclusive = no clear call, values can overlap the other calls; inactive = below that.

Screening CCOc1ccc(N=c2oc3cc(O)ccc3cc2C(=O)NCC2CCCO2)cc1 (stereo unspecified) returned Anthrax LF prot -4, Autofluor counter 11107, 3CLpro inhibitor 2, BoNT A protease 1, BoNT-F LC inh 5 and CCHFV vOTU inh -67.
COc1cccc(/C=N/n2c(C3CCCCC3)n[nH]c2=S)c1O was read as Anthrax LF prot 9, Autofluor counter 4322, 3CLpro inhibitor 4, BoNT A protease -2, BoNT-F LC inh 21 and CCHFV vOTU inh 12.
`CC(C)c1cc(C(C)C)c(S(=O)(=O)N2CCC(c3cn4ccccc4n3)CC2)c(C(C)C)c1` gave CCHFV vOTU inh 16.
`CC(C)(C)c1ccc(-c2nnc(SCc3cccc4ccccc34)n2Cc2ccco2)cc1` gave CCHFV vOTU inh 27.
For C/C(=N\Nc1ncnc2sc(C)c(C)c12)c1ccccn1 the results were Anthrax LF prot 19, Autofluor counter 9536, 3CLpro inhibitor -6, BoNT A protease 40*, BoNT-F LC inh 40* and CCHFV vOTU inh 22.
`Cc1nn(CCc2n[nH]c(=S)n2C2CCCCC2)c(C)c1Br` gave Anthrax LF prot -3, Autofluor counter 26154*, 3CLpro inhibitor 1, BoNT A protease -9, BoNT-F LC inh -7 and CCHFV vOTU inh -5.
COC(=O)C1=C(C)N(CC(C)C)C(=S)NC1c1ccc(-c2ccccc2)cc1 (stereo unspecified) was read as CCHFV vOTU inh 15.
For COc1ccccc1N1CCN(C(=O)C2CCC(Cn3c(=S)[nH]c4ccccc4c3=O)CC2)CC1 (stereo unspecified) the results were Anthrax LF prot 2, Autofluor counter 17156*, 3CLpro inhibitor 0, BoNT A protease -3, BoNT-F LC inh -8 and CCHFV vOTU inh -3.
COc1ccc(CNCCSc2nnnn2C)cc1OC was read as Anthrax LF prot 0, Autofluor counter 19838*, 3CLpro inhibitor -4, BoNT A protease 2, BoNT-F LC inh 0 and CCHFV vOTU inh -1.
Cc1ccc(-n2c(-c3ccc(Br)cc3)c[n+]3c2CCc2ccc4cccnc4c2-3)cc1 was read as Anthrax LF prot 2, Autofluor counter 21635*, 3CLpro inhibitor 1, BoNT A protease -2, BoNT-F LC inh 1 and CCHFV vOTU inh -5.
`Cc1ccc(S(=O)(=O)N2CCCC(C(=O)NCCCN3CCCCC3C)C2)cc1` (stereo unspecified) gave Anthrax LF prot 2, Autofluor counter 25210*, 3CLpro inhibitor 0, BoNT A protease 2, BoNT-F LC inh 0 and CCHFV vOTU inh 1.
Screening COc1ccc(NC(=O)CSc2nnc(-c3ccccc3C)n2N)cc1OC returned Anthrax LF prot -1, Autofluor counter 22260*, 3CLpro inhibitor -3, BoNT A protease inconclusive, BoNT-F LC inh -1 and CCHFV vOTU inh 1.
Screening CC/C(=N\NC(N)=O)c1c(O)[nH]c(=O)[nH]c1=O returned Anthrax LF prot -17, Autofluor counter inconclusive, 3CLpro inhibitor 1, BoNT A protease -1, BoNT-F LC inh inconclusive and CCHFV vOTU inh 8.
O=C(CSc1ccc2ccccc2n1)N1CCC(c2noc3ccc(F)cc23)CC1 was read as Anthrax LF prot 0, Autofluor counter 22244*, 3CLpro inhibitor 0, BoNT A protease -8, BoNT-F LC inh -10 and CCHFV vOTU inh -6.
Screening COC(=O)C1=C(C)N(C)C(=NCc2ccc(OC)cc2)NC1c1ccc(C(F)(F)F)cc1 (stereo unspecified) returned CCHFV vOTU inh 0.
Screening CCCN1CCS(=O)(=O)N(Cc2cn(Cc3ccc(OC)cc3)nn2)C(C(=O)OC)C1 (stereo unspecified) returned CCHFV vOTU inh 2.
`CC(Sc1nnc(NC2CC2)s1)C(=O)Nc1ccc(N2CCOCC2)cc1` (stereo unspecified) gave Anthrax LF prot -8, Autofluor counter 4779, BoNT A protease 3, BoNT-F LC inh 0 and CCHFV vOTU inh 9.
`CC(C)C(=O)NC(Nc1ccccc1F)C(Cl)(Cl)Cl` (stereo unspecified) gave Anthrax LF prot 2, Autofluor counter 21522*, 3CLpro inhibitor 2, BoNT A protease 4, BoNT-F LC inh 6 and CCHFV vOTU inh -8.
For CC(C(N)=O)N1C(=O)c2cccc3cccc1c23 (stereo unspecified) the results were Anthrax LF prot -1, Autofluor counter 23424*, 3CLpro inhibitor 2, BoNT A protease 1, BoNT-F LC inh -4 and CCHFV vOTU inh -15.
Screening O=C(Nc1cccc(O)c1)c1ccc(Br)c(S(=O)(=O)N2CCCCC2)c1 returned Anthrax LF prot -3, Autofluor counter 24544*, 3CLpro inhibitor 2, BoNT A protease -4, BoNT-F LC inh -6 and CCHFV vOTU inh -6.
`COC(=O)[C@]12C[C@H](CC(=O)N3CCCC3)C(=O)N(Cc3ccc4c(c3)OCO4)C1=C[C@H](COCc1ccccc1)O[C@@H]2C` gave CCHFV vOTU inh -2.
Screening CC(=O)Nc1ccc(S(=O)(=O)Oc2ccc3c(c2)C(C)=CC(C)(C)N3)cc1 returned 3CLpro inhibitor 9.
COc1ccc(-c2cc(=O)oc3cc4occ(C)c4cc23)cc1 was read as Anthrax LF prot -2, Autofluor counter 22808*, 3CLpro inhibitor 2, BoNT A protease 1, BoNT-F LC inh 1 and CCHFV vOTU inh -2.
Screening Cc1nc2ccccc2c(=O)n1NC(=O)c1c(O)c2c(n(CC(C)C)c1=O)CCCC2 returned Anthrax LF prot 0, Autofluor counter 19971*, 3CLpro inhibitor 3, BoNT A protease 1, BoNT-F LC inh 2 and CCHFV vOTU inh 6.
`COc1ccc(C(=O)c2c(N)sc3c2CCN(C)C3)cc1` gave Anthrax LF prot -7, Autofluor counter 4611, 3CLpro inhibitor -1, BoNT A protease 34*, BoNT-F LC inh -51 and CCHFV vOTU inh -12.
CCc1ccc(C(=O)Nn2cnc3ccccc3c2=O)cc1 was read as Anthrax LF prot -1, Autofluor counter 3999, 3CLpro inhibitor -5, BoNT A protease -3, BoNT-F LC inh -6 and CCHFV vOTU inh -12.
Screening Cc1c(Cl)cccc1N1C(=O)c2ccccc2C1=O returned Anthrax LF prot -4, Autofluor counter 25160*, 3CLpro inhibitor -3, BoNT A protease inconclusive, BoNT-F LC inh -7 and CCHFV vOTU inh 16.
For COc1cc(-c2noc(CCCC(=O)NCc3ccco3)n2)cc(OC)c1OC the results were Anthrax LF prot 1, Autofluor counter 21043*, 3CLpro inhibitor 2, BoNT A protease 4, BoNT-F LC inh 6 and CCHFV vOTU inh -7.
`Cc1cccc(CC(=O)NCCn2c(C)cc3ccccc32)c1` gave Anthrax LF prot -20, Autofluor counter 1493, 3CLpro inhibitor -1, BoNT A protease 89*, BoNT-F LC inh -58 and CCHFV vOTU inh 7.
Screening O=C1C(Cl)=C(NCC2CCCO2)C(=O)N1Cc1ccccc1 (stereo unspecified) returned Anthrax LF prot -1, Autofluor counter 20284*, 3CLpro inhibitor -7, BoNT A protease inconclusive, BoNT-F LC inh -2 and CCHFV vOTU inh -4.
`CCCCNC(=O)c1cc(C)nc2ccccc12` gave Anthrax LF prot -2, Autofluor counter 4239, 3CLpro inhibitor 2, BoNT A protease 1, BoNT-F LC inh 0 and CCHFV vOTU inh 29.
